Test results published in PubChem BioAssay.
Calls of active or inactive are those of the source.

Key:
[1] = tested on: Human papillomavirus type 1a protein E7 (residues 44-93); assay: HPV1a E7 fragment binders on microarrays, primary screen, biochemical, small-molecule microarray, residues 44-93, 635 nm fluorescence (AID 1108); conditions: small-molecule microarray binding, fluorescence 635 nm; higher = more signal;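 also: E7 fragment applied at 1 µg/mL in TBST for 1 h at 4 C; score combines spot fluorescence with its signal to noise ratio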
[2] = modulators of HCV replicon luciferase signal, primary screen, HCV replication inhibitor project, Huh7 cells, luciferase reporter (AID 1109); conditions: 48 h, higher = more signal;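 also: huh7 hepatoma cells harbouring a luciferase neomycin HCV replicon reporter; luciferase luminescence as measure of HCV replicon replication; test concentration not given here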
[3] = target: Left-right determination factor 2 (Homo sapiens) (UniProt O00292); assay: LEFTY2 binders on small-molecule microarrays, primary screen, biochemical, small-molecule microarray, 635 nm fluorescence scan (AID 1110); conditions: LEFTY2 binding, higher = more signal
Sequence of Left-right determination factor 2 (Homo sapiens) (O00292 whole entry, looked up): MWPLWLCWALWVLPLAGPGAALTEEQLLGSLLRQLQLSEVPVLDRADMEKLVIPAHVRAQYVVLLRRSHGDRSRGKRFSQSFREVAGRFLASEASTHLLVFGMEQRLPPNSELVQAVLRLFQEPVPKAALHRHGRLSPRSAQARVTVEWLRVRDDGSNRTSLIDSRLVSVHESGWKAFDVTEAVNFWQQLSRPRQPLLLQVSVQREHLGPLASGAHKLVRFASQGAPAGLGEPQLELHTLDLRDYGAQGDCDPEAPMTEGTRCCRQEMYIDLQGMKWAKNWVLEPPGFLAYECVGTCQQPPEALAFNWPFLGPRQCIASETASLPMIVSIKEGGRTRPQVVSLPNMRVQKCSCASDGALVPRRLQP

[4] = target: Calmodulin-1 (Homo sapiens) (UniProt P0DP23); assay: CALM1 binders on microarrays, EGTA buffer, profiling panel, biochemical, small-molecule microarray, Cy5-labelled CALM1 (AID 1111); conditions: Cy5-CALM1 binding fluorescence, higher = more signal;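 also: labelled calmodulin applied in Tris saline Tween buffer holding calcium plus EGTA and DTT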
[5] = target: Calmodulin-1 (Homo sapiens) (UniProt P0DP23); assay: calcium-bound CALM1 binders on microarrays, profiling panel, artefact control for SMM control-protein annotation, biochemical, small-molecule microarray, Cy5-labelled CALM1, plus calcium (AID 1112); conditions: Cy5-CALM1 binding fluorescence, higher = more signal;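 also: score merges spot fluorescence with signal to noise from triplicate slides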
[6] = small-molecule microarray binders of probe aWnt5a, primary screen, biochemical, biotinylated probe, 635/667 nm fluorescence (AID 1113); conditions: higher = more signal;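 also: score merges 667 nm fluorescence intensity with signal-to-noise per printed feature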
[7] = small-molecule microarray binders of probe aShh, primary screen, biochemical, biotinylated probe, 635/667 nm fluorescence (AID 1114); conditions: higher = more signal;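 also: probe is biotin-labelled aShh protein from a stem cell growth factor screen; measures binding of labelled protein to compounds printed on the slide; score merges feature fluorescence at 667 nm with signal-to-noise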
[8] = small-molecule microarray binders of probe aNog, primary screen, biochemical, biotinylated probe, 635/667 nm fluorescence (AID 1115); conditions: higher = more signal;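 also: probe is biotinylated aNog protein used at 0.15 µg/mL for 1 h at 4 C; z-score combines 667 nm fluorescence of each spot with its signal to noise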
[9] = target: Torsin-1A-interacting protein 1 (Homo sapiens) (UniProt Q5JTV8); assay: LAP1 binders from COS7 cell lysate, primary screen, small-molecule microarray, 635/667 nm fluorescence (AID 1116); conditions: COS7-hLAP1 lysate binding, 635 nm fluorescence, higher = more signal
Sequence of Torsin-1A-interacting protein 1 (Homo sapiens) (Q5JTV8 whole entry, looked up): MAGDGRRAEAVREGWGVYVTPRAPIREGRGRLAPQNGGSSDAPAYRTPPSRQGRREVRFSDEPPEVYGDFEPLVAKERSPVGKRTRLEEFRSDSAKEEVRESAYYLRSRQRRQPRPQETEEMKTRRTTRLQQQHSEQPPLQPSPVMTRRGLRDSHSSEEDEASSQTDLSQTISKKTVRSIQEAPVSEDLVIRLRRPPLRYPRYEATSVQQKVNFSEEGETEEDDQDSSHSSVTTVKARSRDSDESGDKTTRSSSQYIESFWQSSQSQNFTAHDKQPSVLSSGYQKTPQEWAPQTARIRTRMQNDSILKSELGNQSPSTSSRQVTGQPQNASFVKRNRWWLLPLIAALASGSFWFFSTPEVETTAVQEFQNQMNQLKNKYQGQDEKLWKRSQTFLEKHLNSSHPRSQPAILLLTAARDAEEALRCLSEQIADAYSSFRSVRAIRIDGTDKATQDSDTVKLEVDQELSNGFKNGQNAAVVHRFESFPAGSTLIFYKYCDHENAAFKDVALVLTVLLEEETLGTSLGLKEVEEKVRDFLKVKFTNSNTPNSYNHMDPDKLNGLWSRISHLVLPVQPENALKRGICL

[10] = target: Alpha-bungarotoxin (Bungarus multicinctus) (UniProt P60615); assay: alpha-bungarotoxin binders on microarray, profiling panel, artefact control for SMM control protein annotation, biochemical, small-molecule microarray, Alexa647 label, 635/667 nm fluorescence (AID 1117); conditions: alpha-BTX-A647 binding fluorescence, higher = more signal
Sequence of Alpha-bungarotoxin (Bungarus multicinctus) (P60615 whole entry, looked up): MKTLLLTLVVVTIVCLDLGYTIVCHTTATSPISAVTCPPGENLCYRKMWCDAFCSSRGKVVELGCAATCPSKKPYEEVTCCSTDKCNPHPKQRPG

Albumin (Bos taurus) = Albumin (Bos taurus) (UniProt P02769); assay: bovine serum albumin binders on microarray, profiling panel, artefact control for SMM control protein annotation, biochemical, small-molecule microarray, Alexa647 label, 635/667 nm fluorescence (AID 1118); conditions: BSA-A647 binding, fluorescence 635 nm, higher = more signal;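 also: score merges 667 nm emission intensity and signal-to-noise per printed compound spot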
Sequence of Albumin (Bos taurus) (P02769 whole entry, looked up): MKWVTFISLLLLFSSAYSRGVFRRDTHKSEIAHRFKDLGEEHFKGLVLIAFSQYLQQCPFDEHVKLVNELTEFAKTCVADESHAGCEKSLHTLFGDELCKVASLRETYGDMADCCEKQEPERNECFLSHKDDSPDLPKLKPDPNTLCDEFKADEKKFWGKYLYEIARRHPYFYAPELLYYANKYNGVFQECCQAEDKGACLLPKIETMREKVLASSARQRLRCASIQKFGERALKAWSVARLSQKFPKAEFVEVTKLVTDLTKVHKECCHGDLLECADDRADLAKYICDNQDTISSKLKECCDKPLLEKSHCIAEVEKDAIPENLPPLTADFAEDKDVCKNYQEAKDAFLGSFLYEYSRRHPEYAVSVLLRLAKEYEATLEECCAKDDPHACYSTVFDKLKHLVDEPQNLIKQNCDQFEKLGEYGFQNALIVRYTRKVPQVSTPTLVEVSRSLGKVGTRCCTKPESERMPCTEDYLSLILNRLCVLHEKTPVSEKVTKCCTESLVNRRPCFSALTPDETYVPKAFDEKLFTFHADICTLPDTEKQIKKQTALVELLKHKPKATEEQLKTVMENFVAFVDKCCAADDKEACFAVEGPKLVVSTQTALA

[11] = small-molecule microarray binders of probe aXIP, primary screen, biochemical, NeuroSMM set, 635/667 nm fluorescence (AID 1119); conditions: higher = more signal, called active from +8 up or from −8 down;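 also: probe is the protein aXip251-270 applied at 1 µg/mL to compound-printed slides; binding of probe to printed compounds measured as 667 nm fluorescence plus signal to noise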
[12] = small-molecule binders of probe aNOTCH3, primary screen, biochemical, small-molecule microarray, 635/667 nm fluorescence (AID 1120); conditions: higher = more signal;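 also: probe is a biotin-tagged antibody raised against NOTCH3 rather than NOTCH3 protein; score merges spot fluorescence near 667 nm with spot signal to noise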
[13] = small-molecule binders of probe aNOTCH2, primary screen, biochemical, small-molecule microarray, 635/667 nm fluorescence (AID 1121); conditions: higher = more signal;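 also: score merges feature fluorescence read at 667 nm with its signal to noise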
[14] = target: Carbonic anhydrase 2 (Homo sapiens) (UniProt P00918); assay: CAII small-molecule binders, profiling panel, biochemical, small-molecule microarray, Alexa647-labelled CAII (AID 1122); conditions: CAII-A647 binding fluorescence, higher = more signal
[15] = COS7 lysate on small-molecule microarray, probe aHis, 635 nm (AID 1123); conditions: COS7 cell lysate, fluorescence, higher = more signal;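 also: z-score combines 667nm fluorescence intensity with signal-to-noise per printed compound spot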
[16] = compound binding in COS7 lysate, probe aLAP1, primary screen, cell lysate, small-molecule microarray (AID 1124); conditions: probe aLAP1, fluorescence, higher = more signal;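 also: lysate comes from COS7 cells expressing LAP1 and is applied at 0.3 µg/mL; score merges spot fluorescence near 667 nm with signal-to-noise over triplicate slides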
Sam68 (KHDRBS1) = assay: Sam68 small-molecule binders, primary screen, biochemical, small-molecule microarray, 635 nm fluorescence (AID 1125); conditions: small-molecule microarray binding, higher = more signal;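 also: score merges 667 nm channel intensity with signal to noise over triplicate slides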
[17] = tested on: Chordin-like protein 2 (CHRDL2); assay: CHRDL2 small-molecule binders, primary screen, biochemical, small-molecule microarray, 635 nm fluorescence (AID 1126); conditions: small-molecule microarray binding, fluorescence 635 nm; higher = more signal;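 also: printed compound slides probed with Chrdl2 protein at 4 µg/mL for 1 h at 4 C; score merges 667 nm emission intensity with signal to noise over three replicate slides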
[18] = target: Concanavalin-A (Canavalia ensiformis) (UniProt P02866); assay: ConA small-molecule binders, primary screen, artefact control for SMM control protein annotation, biochemical, small-molecule microarray, Alexa647 label, 635 nm (AID 1127); conditions: ConA-A647 binding fluorescence, higher = more signal;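 also: z combines 667 nm emission intensity with signal-to-noise across three replicate slides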
Sequence of Concanavalin-A (Canavalia ensiformis) (P02866 whole entry, looked up): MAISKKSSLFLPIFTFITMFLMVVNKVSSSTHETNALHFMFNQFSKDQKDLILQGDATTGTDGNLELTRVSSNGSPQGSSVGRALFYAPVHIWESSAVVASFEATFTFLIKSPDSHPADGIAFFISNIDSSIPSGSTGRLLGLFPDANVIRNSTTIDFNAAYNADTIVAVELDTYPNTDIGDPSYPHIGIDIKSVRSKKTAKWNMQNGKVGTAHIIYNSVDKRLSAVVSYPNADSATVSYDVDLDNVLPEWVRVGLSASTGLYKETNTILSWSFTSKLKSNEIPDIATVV

SMILES | composite z-score [1] | z-score [2] | composite z-score [3] | composite z-score [4] | composite z-score [5] | composite z-score [6] | composite z-score [7] | composite z-score [8] | composite z-score [9] | composite z-score [10] | composite z-score (Albumin (Bos taurus)) | composite Z-score [11] | composite z-score [12] | composite z-score [13] | composite z-score [14] | composite z-score [15] | composite z-score [16] | composite z-score (Sam68 (KHDRBS1)) | composite z-score [17] | composite z-score [18]
CC(C)C(CO)N1C(=O)[C@@H]2[C@H]3C(=O)OCC=C[C@H]3OC23C=CCN(c2ccc(Cl)cc2)C(=O)[C@@H]13 (stereo not given in full) | -0.0683 | -0.665 | -0.433 | -0.871 | -0.499 | -0.1 | 0.0278 | -0.196 | -0.344 | -1.17 | -1.26 | -0.268 (inactive) | -0.171 | -0.117 | 0.839 | -0.372 | -0.364 | 0.0729 | -0.847 | -0.842
COc1ccc([Si](C)(C)[C@@H]2[C@@H](CC(=O)N3Cc4ccccc4C[C@H]3CO)O[C@]3(C(=O)N(Cc4ccc(N5C(=O)c6cccc7cccc5c67)cc4)c4ccccc43)[C@H]2C)cc1 | 1.35 | -3.96 | 0.987 | 0.318 | -0.512 | -0.0585 | 0.0952 | 0.251 | 1.04 | 0.964 | -0.604 | 0.535 (inactive) | 0.171 | -0.0728 | 0.351 | 1.25 | -0.0469 | 1.31 | 1.18 | 0.988
COc1ccc([Si](C)(C)[C@@H]2[C@@H](CC(=O)N(CCO)Cc3ccccc3)O[C@]3(C(=O)N(Cc4cccc(N5CCCCC5=O)c4)c4ccccc43)[C@H]2C)cc1 | 0.846 | -3.89 | 0.478 | 0.822 | 0.645 | 0.0825 | 0.128 | 1.73 | 0.761 | 0.672 | 0.11 | 0.42 (inactive) | -0.22 | -0.131 | 0.52 | 1.86 | -0.104 | 0.646 | 0.905 | 1.03
C[N+](C)(C)CCCCCCNC(=O)[C@@H]1C[C@@H]2C(=O)N3CCC[C@H]3C(=O)N2[C@@H]1c1ccc(O)cc1 | 0.279 | 0.501 | 0.994 | -0.31 | -0.887 | -0.0239 | -0.138 | -0.29 | 0.531 | 0.341 | -0.245 | 0.05 (inactive) | 0.0591 | -0.118 | 0.684 | 1.47 | 0.326 | 0.904 | 1.41 | 0.818
Cc1ccc(S[C@]2(C(=O)NC(C)C)CC(=O)N(Cc3cc(C(F)(F)F)cc(C(F)(F)F)c3)[C@@H]2c2ccc(CO)cc2)cc1 | -0.411 | -0.343 | -1.76 | -0.491 | 0.0262 | 0.0857 | -0.393 | -0.143 | 0.0702 | 0.26 | -0.0844 | -0.459 (inactive) | -0.384 | -0.126 | 0.241 | 0.596 | 0.293 | -0.374 | -1.19 | -0.534
CCCN1C(=O)[C@]2(Cc3ccccc31)N=C(c1ccc(OCCCO)cc1)O[C@@H]2c1ccccc1 | 1.42 | -3.29 | -0.148 | 1.98 | -0.317 | 0.0427 | 1.17 | 0.401 | 0.414 | 1.28 | -0.0671 | 0.0068 (inactive) | 0.247 | -0.125 | 0.625 | 2.19 | 0.402 | 1.24 | -0.184 | 0.884
NC(=O)NCC#Cc1ccc2c(c1)[C@]1(C(=O)N2)[C@H](C(=O)N2CCN(c3ncccn3)CC2)[C@H]2C(=O)O[C@H](c3ccccc3)[C@H](c3ccccc3)N2[C@@H]1c1ccc(O)cc1 | 1.23 | -0.437 | 0.728 | 0.313 | -0.156 | 0.108 | 0.296 | -0.524 | 0.498 | 0.677 | 0.151 | 0.953 (inactive) | 0.856 | -0.0149 | 0.304 | 0.817 | 0.102 | 1.2 | 0.864 | 0.721
CCCN1C(=O)[C@@]2(Cc3ccccc31)N=C(c1ccc(OCCCO)cc1)O[C@H]2c1ccccc1 | 1.41 | -2.52 | -0.256 | 0.354 | -0.29 | 0.0857 | 0.123 | 0.587 | 1.28 | 1.17 | -0.324 | 0.953 (inactive) | 0.0916 | 0.0118 | 0.523 | 1.88 | 0.587 | 1.31 | 0.201 | 1.13
C[N+](C)(C)CCCC[C@@H]1NC(=O)[C@@H]2C[C@H](C(=O)NCCCCCCN)[C@H](c3cccc(OCCO)c3)N2C1=O | 0.896 | -0.0759 | 0.676 | 2.6 | 1.48 | 0.095 | 1.45 | 0.662 | 2.55 | 1.9 | 0.919 | 1.24 (inactive) | 0.39 | 0.409 | 0.608 | 1.54 | 0.731 | 1.31 | 0.518 | 1.12
C#CCN([C@@H](Cc1ccccc1)C(=O)OC)[C@@H](/C=C/C1CC1)[C@H](O)Cc1ccccc1 | -0.447 | -3.13 | 0.0156 | -0.979 | -1.54 | -0.217 | -0.0553 | -0.352 | 0.483 | 0.0673 | 0.801 | -0.275 (inactive) | -0.0984 | -0.208 | -0.321 | -0.0769 | 0.868 | -0.326 | 1.16 | -1.5
